# Compounds with a hit are over-represented: about 3% of the library has one in this group of screens.
# Measles CPE: compounds protecting cells from measles virus cytopathic effect, primary screen, measles RdRp inhibitor project, single point, MLSMR library, absorbance | Measles virus-infected cells, CPE protection | protection (pct of control), % at 4 µM | 140,000 compounds, 1.5% hits | AID 841, 2007; in the data active means protection mostly above about 24%, no sharp cut-off; inactive means mostly below about 26%
# SDO1 yeast rescue: growth rescue of sdo1-depleted yeast, primary screen, S. cerevisiae, bone marrow failure model; 140,000 compounds, 0.21% hits; S. cerevisiae sdo1-depleted JHY4D growth rescue, OD600 30 h; stronger effect = higher value; pdr5 snq2 efflux-pump mutant strain; z-score at 10 µM;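 active means z-score above 3 at both the 24 hr and the 30 hr optical density reads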;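 further: z-score against mean and SD of all compound wells on the same plate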
# ROMK mod: ROMK potassium channel modulators, primary screen, cell-based, thallium flux, MLSMR library. 130,000 compounds, 2% hits. ATP-sensitive inward rectifier potassium channel 1 (Homo sapiens), P48048. B-score at 10 µM. Tet-inducible ROMK, thallium flux fluorescence; actives lie on both sides;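 active means signal ratio slope over the read window, or its plate-corrected B-score, at least 3 SD from the plate mean, either direction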;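 further: B-score of the F/F0 ratio slope over 7 to 12 s after thallium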
# Target sequence (P48048 whole entry, looked up): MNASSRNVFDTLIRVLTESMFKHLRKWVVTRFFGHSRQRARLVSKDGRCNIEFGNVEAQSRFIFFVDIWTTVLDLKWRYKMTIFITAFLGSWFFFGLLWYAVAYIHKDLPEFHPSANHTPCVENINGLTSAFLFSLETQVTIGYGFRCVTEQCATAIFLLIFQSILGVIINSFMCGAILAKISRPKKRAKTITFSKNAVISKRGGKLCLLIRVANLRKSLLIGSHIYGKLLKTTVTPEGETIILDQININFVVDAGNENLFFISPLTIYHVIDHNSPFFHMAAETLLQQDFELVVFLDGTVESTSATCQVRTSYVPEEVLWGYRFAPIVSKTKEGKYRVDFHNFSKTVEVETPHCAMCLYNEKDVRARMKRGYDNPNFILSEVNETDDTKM
# INS promoter inh: inhibitors of insulin promoter-driven GFP, primary screen, imaging, TRM-6 cells (human fetal islet line), eGFP reporter, cell count; reporter expression induced with tamoxifen; inhibition, % at 2 µM; 130,000 compounds, 0.9% hits; AID 1273, 2008;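 active means inhibition above the mean plus 3 SD, with well images judged a real hit on visual review, cut at about 60% in these data, passing the limit was not always enough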
# An asterisk follows results filed as active; x = not tested or not shown.
SMILES,Measles CPE,SDO1 yeast rescue,ROMK mod,INS promoter inh
Cc1c(Br)c([N+](=O)[O-])nn1C(C)C(=O)Nc1ccc2c(c1)OCO2 (configuration not stated),3,0.64,x,x
COc1ccc(/C(=C/c2ccc(OC(F)F)c(OC)c2)C(=O)O)cc1OC,60*,-0.12,x,7
O=C(NCCc1ccc(Cl)cc1)/C(=C/c1cccnc1)NC(=O)c1ccccc1,22,0.65,-0.097,-5
Cc1cc(C)c(-c2c(O)c3cccc4c3n(c2=O)CCC4)c(C)c1,14,-2.1,x,50
Cn1c(C(=O)c2ccccc2[N+](=O)[O-])nc2ccccc21,x,x,0.89,80*
COc1cc(/C=C\C(=O)NCc2ccc3[nH]c(C)cc3c2)cc(OC)c1OC,5,2.3,1,66*
CCN(CC)S(=O)(=O)c1ccc(Cl)c(C(=O)Oc2cccc(-c3cnc4ccccc4n3)c2)c1,31*,-1.4,-0.37,-20
Cc1ccc(C(=O)NNC2CC(=O)N(c3ccc4c(c3)OCCO4)C2=O)cc1 (configuration not stated),x,x,-0.96,85*
CC(=O)NC(CCS(C)(=O)=O)C(=O)Nc1ccc(C)c(F)c1 (configuration not stated),57*,1.2,x,9
Cc1ccc(NC(=O)C(=O)NNC(=O)c2cccs2)cc1,x,x,2.9*,17
CC1=NOC(=O)/C1=C/c1ccc(-c2ccc(Cl)cc2)o1,8,-1.6,-2.7*,10
Cc1cc(NC(=O)c2ccco2)ncc1NC(=O)Cc1ccccc1,31*,1.2,0.075,52
COc1ccc(CNC(=O)/C=C/c2ccco2)cc1OC,x,x,0.29,71*
C/C(=N/NC(=O)c1cc2ccccc2cc1O)C1C(=O)c2ccccc2C1=O,28,-1.7,4.8*,56
O=C(c1ccc(Cl)cc1)c1ccccc1C(=O)N1CCOCC1,5,-0.79,x,0
Cc1c(NC(=O)C(C)OC(=O)c2c3c(nc4ccccc24)CCC3)c(=O)n(-c2ccccc2)n1C (configuration not stated),21,1,x,x
COC(=O)C1C(=O)c2c([nH]c(C(=O)OC3CCCC3C)c2C)CC1C (configuration not stated),25,-1.2,x,x
O=C(Nc1cccnc1)c1ccc(C(=O)Nc2cccnc2)cc1,x,x,x,50
O=S(=O)(Nc1ccccn1)c1cnc(Cl)c(Br)c1,13,0.37,x,x
CCCCc1nc2ccccc2[nH]1,x,x,-0.14,89*
CC(C)CN(C(=O)c1cc2ccccc2o1)c1c(N)n(CC(C)C)c(=O)[nH]c1=O,13,0.84,x,x
CC(NC(=O)Nc1cccc([N+](=O)[O-])c1)(C(F)(F)F)C(F)(F)F,4,-0.87,x,x
COc1ccc(CCNC(=O)c2ccc3ccccc3n2)cc1OC,x,x,0.95,x
COc1ccc([C@@H]2[C@H]3C(=O)N(c4cccc(C(F)(F)F)c4)C(=O)[C@H]3ON2C)cc1,14,0.97,x,-16
CCOC(=O)C(=O)NNc1cccc(C)c1C,45*,0.39,1.1,26
SMILES,Measles CPE,SDO1 yeast rescue,ROMK mod,INS promoter inh
COc1ccc(C2SCC(C(=O)O)N2C(C)=O)cc1 (configuration not stated),5,0.65,-0.046,x
O=Cc1cc([N+](=O)[O-])ccc1N1CCOCC1,33*,0.46,-0.27,8
Cc1ccc(NCCc2ccc(C)nc2)cc1,9,0.01,x,75*
CC1=NOC(=O)/C1=C\c1ccc(-c2ccc(Br)cc2)o1,x,x,-0.75,25
Cc1ccc(S(=O)(=O)NCCC2(C(C)C)CCOC(C)(C)C2)cc1 (configuration not stated),6,-0.86,-0.11,-31
COc1cc(-c2nc3ccccn3c2/N=C/c2cc(OC)c(O)cc2Cl)ccc1O,x,x,0.12,x
CSc1nc(Cc2ccccc2)cc(=O)[nH]1,x,x,1.2,-38
COc1ccc(-n2ncc3c(Nc4cccc(C)c4)ncnc32)cc1,38*,-1.6,1,25
Cc1ccc(NC(=O)c2cn(-c3cccc(C)n3)cn2)cc1,4,-0.28,x,-6
Cc1ccc(NC(=O)c2cccs2)cc1,2,0.06,x,47
COC(=O)C1=C(C)NC(=S)N(C(C)=O)C1c1ccccc1 (configuration not stated),5,-0.08,-0.19,77*
CS/C(=N/S(=O)(=O)c1ccc(C)cc1)c1ccccc1,18*,-0.01,-0.15,22
CCOc1ccc(NC(=S)N=Nc2c(O)[nH]c3ccccc23)cc1,x,x,1.2*,x
N#Cc1c(Nc2ccccc2)c(/C=N/N=C/c2ccccc2)c[nH]c1=O,26*,0.45,x,16
O=C(N/C(=C\c1cccs1)C(=O)N1CCOCC1)c1cccs1,x,x,0.21,78*
S=c1sc(SCCOc2ccccc2)nn1-c1ccccc1,93*,-0.28,-0.18,-233
C=CCNc1nc(N2CCCCC2)c(C#N)c2c1CN(Cc1ccccc1)CC2,61*,-1.8,-0.38,29
COc1ccc(-n2c(SCCC(=O)O)nnc2-c2ccncc2)cc1,2,0.08,1.1,81*
COC(=O)C1=C(C)NC(=S)NC1c1ccco1 (configuration not stated),x,x,0.69,6
O=C1NC(=S)S/C1=C\c1coc2ccccc2c1=O,x,x,-4.6*,23
CCn1nc(C)c(/C=N/NC(=O)c2ccoc2C)c1C,7,1.3,x,29
O=C(Nc1ccccc1Cc1ccccc1)c1ccccc1NS(=O)(=O)c1ccc(Cl)s1,3,-1.2,-3.5*,31
CCOC(=O)C1=C(C)NC2=C(C(=O)CC(C)(C)C2)C1c1coc2ccccc2c1=O (configuration not stated),5,0.97,0.00021,-447
CCCCCn1cnc2c(sc3nc4c(cc32)CSC(C)(C)C4)c1=O,11,-0.49,x,x
COc1cc(/C=C/C(=O)NNc2c(F)c(F)cc(F)c2F)ccc1OC(F)F,19,-0.75,0.25,16
SMILES,Measles CPE,SDO1 yeast rescue,ROMK mod,INS promoter inh
COc1ccc(N2CCN(CC(=O)NC(=O)NC(C)(C)C)CC2)cc1,x,x,-0.13,27
O=C1CC(N2CCOCC2)C(=O)N1CCc1ccccc1 (configuration not stated),15,1.5,x,-6
CCc1cc(=O)oc2cc(OCC(=O)O)c(Cl)cc12,10,0.72,x,57
CCOC(=O)CN1C(=O)SC(CC(=O)Nc2nccs2)C1=O (configuration not stated),36*,1.5,-0.25,-35
Cc1ccc(NS(=O)(=O)c2ccc(OCC(=O)NCc3ccco3)cc2)cc1,53*,0.47,-0.31,29
O=C(O)CC(c1cccc2ccccc12)N1Cc2ccccc2C1=O (configuration not stated),x,x,0.61,-21
COc1cc2c(cc1OC)CN(C(=O)c1ccccc1C(=O)O)CC2,60*,-0.1,-0.55,x
O=C1OC(c2ccccc2)/C(=C(/O)c2ccc(Cl)cc2)C1=O (configuration not stated),17,-0.67,-0.7,75*
O=c1c2cc(Br)ccc2nc(-c2ccc([N+](=O)[O-])cc2)n1O,x,x,1.1,-13

# Bioassay records: PubChem, several laboratories
